Assay results published in PubChem BioAssay (EPA / NIEHS).
Records with an inconclusive call do not appear. Calls of active or inactive are those of the source. How the source made its calls: active means hit-call score of the fitted dose curve at least 0.9, where 1 is the maximum; inconclusive means response in the unintended direction; inactive means score below 0.9.

Target: Oxysterols receptor LXR-alpha (Homo sapiens) (UniProt Q13133)
Test: ATG_LXRa_TRANS: Attagene TRANS-FACTORIAL HepG2 Assay for human Liver X Receptor alpha (LXRa) (AID 2282980)
Settings: HepG2 Attagene TRANS reporter, LXRa transactivation
Description: ATG_TRANS is a cell-based, multiplexed-readout assay that uses HepG2, a human liver cell line, with measurements taken at 24 hours after chemical dosing in a 24-well plate.ATG_LXRa_TRANS is one of 30 assay component(s) measured or calculated from the ATG_TRANS assay. It is designed to make measurements of mRNA induction, a form of inducible reporter, as detected with fluorescence intensity signals by Reverse transcription polymerase chain reaction (RT-PCR) and Capillary electrophoresis technology.Data from the assay component ATG_LXRa_TRANS was analyzed into 1 assay endpoint. This assay endpoint, ATG_LXRa_TRANS, was analyzed in the positive analysis fitting direction relative to DMSO as the negative control and baseline of activity. Using a type of inducible reporter, measures of mRNA for gain-of-signal activity can be used to understand the reporter gene at the transcription factor-level as they relate to the gene NR1H3. Furthermore, this assay endpoint can be referred to as a primary readout, because this assay has produced multiple assay endpoints where this one serves a reporter gene function. To generalize the intended target to other relatable targets, this assay endpoint is annotated to the nuclear receptor intended target family, where the subfamily is non-steroidal.
Human liver HepG2 cells are transiently transfected with multiple reporter transcription units (MRTUs) in 6-well plates using FuGene 6 reagent (Roche; 3 ml FuGene/1 mg DNA). The MRTU constructs are regulated by a cis-regulating element (promoter). […] A major difference between the CIS and TRANS system is that in CIS activities of endogenous TFs are measured, whereas the TRANS assay evaluates changes in activities of exogenous, chimeric NR-Gal4 proteins. […] At the end of 24 hour incubation, total RNA was isolated using TriZol reagent (Invitrogen). The isolated RNA is then reverse-transcribed using oligo(dT) primer and Mo-MLV reverse transcriptase (Invitrogen) with DNAse I (Ambion) treatment for 30 min. The one-tenth of the produced cDNA was amplified by PCR using Taq DNA polymerase (Invitrogen) and two reporter sequence-specific primers. The PCR products were fluorescently labeled by primer extension with 6-arboxyfluorescein (6-FAM) 5'-labeled reporter sequence-specific primer (2 min at 95 C, 20 s at 68 C and 10 min at 72 C) and these products were digested with 5U of HpaI (New England Biolabs) for 2h at 37 C. The fragments were purified using Qiaquick PCR columns (Qiagen), analyzed on an ABI 3130xL genetic analyzer (Applied Biosystems) with peak positions identified by using a set of X-rhodamine (ROX)-labeled MapMarker1000 molecular weight standards (BioVentures). The raw capillary electrophoresis data was processed using Attagraph software (Attagene).

Oxysterols receptor LXR-alpha (Homo sapiens), sequence (Q13133 whole entry, looked up): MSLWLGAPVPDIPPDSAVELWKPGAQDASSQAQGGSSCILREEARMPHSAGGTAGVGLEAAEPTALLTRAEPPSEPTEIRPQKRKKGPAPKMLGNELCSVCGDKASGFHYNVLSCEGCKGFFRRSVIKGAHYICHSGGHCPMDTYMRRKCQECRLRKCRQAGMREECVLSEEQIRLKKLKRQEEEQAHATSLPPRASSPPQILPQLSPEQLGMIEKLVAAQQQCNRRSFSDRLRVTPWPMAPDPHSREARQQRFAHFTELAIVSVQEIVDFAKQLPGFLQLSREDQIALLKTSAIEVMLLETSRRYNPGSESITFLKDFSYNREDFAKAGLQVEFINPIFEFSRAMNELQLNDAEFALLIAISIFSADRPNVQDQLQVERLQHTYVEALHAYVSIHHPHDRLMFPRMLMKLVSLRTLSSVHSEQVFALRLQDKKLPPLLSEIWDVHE

outcome, inactive:
CCCC(=O)c1cc(O)c(O)cc1O
CC(C)(C)c1cc(CCC(=O)NN)cc(C(C)(C)C)c1O
CC(=O)Nc1ccc(CC(=O)O)cc1
C=CC(=O)OCCOCCOCC
O=C=NC1CCC(CC2CCC(N=C=O)CC2)CC1 (stereo not given)
O=CCCc1ccccc1
Nc1nc2ccc([N+](=O)[O-])cc2s1
Cc1ccc(Nc2ccc(O)c3c2C(=O)c2ccccc2C3=O)cc1
O=C(OCc1ccccc1)C(=O)OCc1ccccc1
COc1nc(C)nc(N)n1
c1ccc2c(c1)c1cccc3ccc4cccc2c4c31
CCC(=O)/C=C/C1C(C)=CCCC1(C)C (stereo not given)
C=CCOC(=O)CCC1CCCCC1
CSc1nc(NC2CC2)nc(NC(C)(C)C)n1
CC(C)OP(=O)(CP(=O)(OC(C)C)OC(C)C)OC(C)C
CCc1ccc(C=O)cc1
Nc1ccc(S(=O)(=O)O)c(N)c1
C=C(C)[C@@H]1CCC2=CC(=O)C[C@@H](C)[C@]2(C)C1
CCCc1c(OCCCOc2ccc(OCC(=O)O)cc2)ccc(C(C)=O)c1O
O=C[C@@H](O)[C@H](O)[C@H](O)CO
O=C(O)c1snc(Cl)c1Cl
O=C(O)c1cccc(C(F)(F)F)c1
CCCCOCCOCCOCCOCCO
O=C(O)c1cccc([N+](=O)[O-])c1
C/C=C(\C)C(=O)OCc1ccccc1
CCCCC/C=C/C=C/C=O
OC1C(O)C(O)C(O)C(O)C1O (stereo not given)
O=C(O)c1ccc(C(=O)O)cc1
C=C[C@@H](C)CCC=C(C)C
COc1cc(C=O)ccc1OC(=O)C(C)C
C=C(C)C1CCC(C)CC1O (stereo not given)
CCCCCCCCCC=O
CC1=CCC2C(C1)C2(C)C (stereo not given)
Clc1nc(C(Cl)(Cl)Cl)c(Cl)c(Cl)c1Cl
CC(C)C(C)(C)C(C)(C)C(C)(C)S
O=S(=O)(O)c1cccc2c(S(=O)(=O)O)cccc12
Nc1cc(Cl)c(O)c(Cl)c1

AC50, active:
CC1CC(OC(=O)c2ccccc2O)CC(C)(C)C1 (stereo not given) 31.1 µM
Clc1ccc2c(c1)C(N1CCNCC1)=Nc1ccccc1O2 44.4 µM
COCCCOc1ccnc(CS(=O)c2nc3ccccc3[nH]2)c1C (stereo not given) 23.2 µM
